PubChem BioAssay (EPA / NIEHS)
Records with an inconclusive call do not appear. Calls of active or inactive are those of the source. The calls were made as follows, unless noted: active = hit-call score of the fitted dose curve at least 0.9, where 1 is the maximum; inactive = score below 0.9.

Tests used:
[1] = BSK_3C_VCAM1: BioMAP Diversity Plus: 3C Assay for Vascular cell adhesion molecule 1 (VCAM1) Biomarker Activity (AID 2282999); settings: BioMAP 3C HUVEC, VCAM1 ELISA, cytokine-stimulated; actives raise or lower the signal
How it was run: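 Vascular primary endothelium (human umbilical vein) was exposed to chemicals and assayed 24 h later. VCAM-1 levels came from ELISA, with DMSO serving as baseline for bidirectional fitting.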

[2] = BSK_4H_Eotaxin3: BioMAP Diversity Plus: 4H Assay for Eotaxin 3 Biomarker Activity (AID 2283000); settings: primary human endothelial cells (HUVEC); actives raise or lower the signal
How it was run: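 Human umbilical vein endothelial cells (BSK_4H system) dosed with test chemical; Eotaxin-3 (CCL26) measured by ELISA 24 h after dosing. Bidirectional curve fitting relative to DMSO negative control as baseline.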

[3] = target: human Peroxisome Proliferator-activated Receptor alpha (PPARa), PPARA (gene 5465) (UniProt Q07869); test: ATG_PPARa_TRANS: Attagene TRANS-FACTORIAL HepG2 Assay for human Peroxisome Proliferator-activated Receptor alpha (PPARa) (AID 2283001; active = hit-call score of the fitted dose curve at least 0.9, where 1 is the maximum)
Chain of human Peroxisome Proliferator-activated Receptor alpha (PPARa), PPARA (gene 5465) (Q07869 whole entry, looked up, the tested form may be a part): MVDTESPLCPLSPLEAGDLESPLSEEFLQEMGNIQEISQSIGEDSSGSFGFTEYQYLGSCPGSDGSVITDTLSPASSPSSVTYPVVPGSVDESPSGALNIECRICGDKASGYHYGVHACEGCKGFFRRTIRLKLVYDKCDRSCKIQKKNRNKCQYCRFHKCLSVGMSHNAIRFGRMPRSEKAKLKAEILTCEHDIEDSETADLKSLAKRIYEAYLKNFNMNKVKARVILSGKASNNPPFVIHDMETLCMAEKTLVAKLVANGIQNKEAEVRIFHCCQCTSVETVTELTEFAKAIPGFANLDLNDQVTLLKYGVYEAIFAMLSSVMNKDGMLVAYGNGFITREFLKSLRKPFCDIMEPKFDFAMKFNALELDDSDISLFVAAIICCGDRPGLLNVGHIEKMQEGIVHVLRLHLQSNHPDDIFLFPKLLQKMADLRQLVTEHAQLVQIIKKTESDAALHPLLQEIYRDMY
How it was run: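 Exposure: 24 h, transiently transfected HepG2 cells. Endpoint: GAL4-UAS reporter mRNA, RT-PCR with capillary electrophoresis fluorescence. Baseline: DMSO; increases fitted.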

[4] = read-out: Intercellular Adhesion Molecule 1 (ICAM1), ICAM1 (gene 3383); test: BSK_3C_ICAM1: BioMAP Diversity Plus: 3C Assay for Intercellular Adhesion Molecule 1 (ICAM1) Biomarker Activity (AID 2283003); settings: primary human endothelial cells (HUVEC); actives raise or lower the signal
How it was run: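 Using DMSO as baseline, bidirectional curve fitting was applied to ICAM-1 ELISA signals from HUVEC in the 3C system, measured 24 h after compound addition.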

[5] = BSK_3C_Proliferation: Cell Proliferation Assessment in the BioMAP Diversity Plus: 3C Assay (AID 2283006); settings: primary human endothelial cells (HUVEC);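 as to AC50: potency may reflect either rise or fall in cell number versus DMSO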
How it was run: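 Measured here: sulforhodamine B (0.1%) staining of TCA-fixed sub-confluent umbilical vein endothelial cultures 48 h post-dosing, absorbance 560 nm. DMSO served as negative control and baseline; both signal gain and loss were modelled.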

[6] = target: Peroxisome proliferator-activated receptor gamma (Homo sapiens) (UniProt P37231); test: ATG_PPARg_TRANS: Attagene TRANS-FACTORIAL HepG2 Assay for human Peroxisome Proliferator-activated Receptor-gamma (PPARg) (AID 2283007; active = hit-call score of the fitted dose curve at least 0.9, where 1 is the maximum)
Chain of Peroxisome proliferator-activated receptor gamma (Homo sapiens) (P37231 whole entry, looked up, the tested form may be a part): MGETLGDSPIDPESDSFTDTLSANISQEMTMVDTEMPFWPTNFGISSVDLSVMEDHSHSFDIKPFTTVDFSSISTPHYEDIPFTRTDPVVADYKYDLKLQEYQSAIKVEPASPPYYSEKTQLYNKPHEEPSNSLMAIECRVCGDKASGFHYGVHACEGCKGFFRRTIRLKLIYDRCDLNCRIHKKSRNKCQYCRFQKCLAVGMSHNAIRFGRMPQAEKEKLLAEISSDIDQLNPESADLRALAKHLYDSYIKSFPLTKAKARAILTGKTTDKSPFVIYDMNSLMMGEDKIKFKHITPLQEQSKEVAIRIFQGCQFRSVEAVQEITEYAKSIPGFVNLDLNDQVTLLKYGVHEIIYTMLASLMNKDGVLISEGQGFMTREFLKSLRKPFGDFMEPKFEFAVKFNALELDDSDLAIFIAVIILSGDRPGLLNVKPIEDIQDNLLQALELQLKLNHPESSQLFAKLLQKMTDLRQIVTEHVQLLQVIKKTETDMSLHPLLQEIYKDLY
How it was run: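 Endpoint reflects upward reporter mRNA change versus DMSO controls. Setup: transiently transfected HepG2, GAL4-UAS reporters driven by chimeric NR-Gal4, 24 h incubation, RT-PCR with capillary electrophoresis read-out.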

[7] = target: Nuclear receptor subfamily 1 group I member 2 (Homo sapiens) (UniProt O75469); test: ATG_PXR_TRANS: Attagene TRANS-FACTORIAL HepG2 Assay for human Pregnane X Receptor (PXR) (AID 2283008; active = hit-call score of the fitted dose curve at least 0.9, where 1 is the maximum)
Chain of Nuclear receptor subfamily 1 group I member 2 (Homo sapiens) (O75469 whole entry, looked up, the tested form may be a part): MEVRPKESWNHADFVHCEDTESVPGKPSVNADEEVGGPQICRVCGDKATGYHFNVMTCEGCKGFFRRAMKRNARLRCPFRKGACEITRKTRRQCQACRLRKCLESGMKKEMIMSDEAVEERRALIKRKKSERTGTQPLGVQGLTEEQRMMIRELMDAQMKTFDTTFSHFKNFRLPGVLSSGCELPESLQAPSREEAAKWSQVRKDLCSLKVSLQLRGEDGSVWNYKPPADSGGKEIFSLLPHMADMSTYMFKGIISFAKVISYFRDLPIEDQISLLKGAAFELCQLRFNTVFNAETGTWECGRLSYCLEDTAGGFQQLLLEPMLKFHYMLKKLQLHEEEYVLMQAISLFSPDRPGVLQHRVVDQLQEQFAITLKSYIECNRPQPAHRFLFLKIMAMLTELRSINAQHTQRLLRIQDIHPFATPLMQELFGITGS
How it was run: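 Multiplexed TRANS reporter panel in HepG2; this component tracks PXR-Gal4-driven reporter mRNA after 24 h dosing, measured by RT-PCR with capillary electrophoresis fluorescence, fitted against DMSO.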

[8] = target: human Retinoic Acid Receptor beta (RARb), RARB (gene 5915) (UniProt P10826); test: ATG_RARb_TRANS: Attagene TRANS-FACTORIAL HepG2 Assay for human Retinoic Acid Receptor beta (AID 2283004; active = hit-call score of the fitted dose curve at least 0.9, where 1 is the maximum)
Chain of human Retinoic Acid Receptor beta (RARb), RARB (gene 5915) (P10826 whole entry, looked up, the tested form may be a part): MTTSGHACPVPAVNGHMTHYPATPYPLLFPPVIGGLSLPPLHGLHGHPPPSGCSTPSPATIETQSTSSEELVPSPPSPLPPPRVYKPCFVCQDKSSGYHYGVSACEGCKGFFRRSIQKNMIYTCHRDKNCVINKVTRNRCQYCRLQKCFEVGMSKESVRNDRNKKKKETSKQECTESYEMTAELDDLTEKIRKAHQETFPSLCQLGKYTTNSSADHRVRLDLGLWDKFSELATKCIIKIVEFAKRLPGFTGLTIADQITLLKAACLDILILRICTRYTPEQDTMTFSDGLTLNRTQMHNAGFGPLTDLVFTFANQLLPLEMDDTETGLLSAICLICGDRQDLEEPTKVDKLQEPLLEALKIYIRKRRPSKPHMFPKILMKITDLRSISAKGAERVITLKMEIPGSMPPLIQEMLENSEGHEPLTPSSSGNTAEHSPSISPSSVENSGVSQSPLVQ
How it was run: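 Induction of reporter mRNA from a chimeric RARb-Gal4 construct was measured by RT-PCR, FAM labelling, HpaI digestion and capillary electrophoresis. Measurements followed 24 h compound treatment of transiently transfected human HepG2 liver cells, with DMSO as baseline.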

[9] = target: Retinoic acid receptor alpha (Homo sapiens) (UniProt P10276); test: ATG_RARa_TRANS: Attagene TRANS-FACTORIAL HepG2 Assay for human Retinoic Acid Receptor alpha (RARa) (AID 2283005; active = hit-call score of the fitted dose curve at least 0.9, where 1 is the maximum;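 as to AC50: potency for increased reporter signal meaning RARa activation over DMSO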)
Chain of Retinoic acid receptor alpha (Homo sapiens) (P10276 whole entry, looked up, the tested form may be a part): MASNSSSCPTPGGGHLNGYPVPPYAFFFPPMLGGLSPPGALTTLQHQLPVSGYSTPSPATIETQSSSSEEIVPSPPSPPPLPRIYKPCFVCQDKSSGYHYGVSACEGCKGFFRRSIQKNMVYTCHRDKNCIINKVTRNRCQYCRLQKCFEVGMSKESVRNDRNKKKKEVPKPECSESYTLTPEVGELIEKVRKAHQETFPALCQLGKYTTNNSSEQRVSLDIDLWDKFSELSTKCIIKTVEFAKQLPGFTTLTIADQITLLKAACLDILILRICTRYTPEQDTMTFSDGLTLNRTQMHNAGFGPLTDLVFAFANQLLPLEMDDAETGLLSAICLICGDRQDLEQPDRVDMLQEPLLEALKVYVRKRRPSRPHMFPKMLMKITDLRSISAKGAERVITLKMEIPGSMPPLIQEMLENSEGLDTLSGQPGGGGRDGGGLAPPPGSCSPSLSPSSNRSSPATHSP
How it was run: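 HepG2 cells transiently transfected with multiple reporter units expressing chimeric RARα-GAL4 fusion, with GAL4-UAS-driven reporters. After 24 h compound exposure, reporter mRNA induction quantified by RT-PCR and capillary electrophoresis with fluorescent labeling; gain-of-signal fitted relative to DMSO control.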

[10] = target: human Peroxisome Proliferator-activated Receptor delta (PPARd), PPARD (gene 5467) (UniProt Q03181); test: ATG_PPARd_TRANS: Attagene TRANS-FACTORIAL HepG2 Assay for human Peroxisome Proliferator-activated Receptor delta (PPARd) (AID 2283002; active = hit-call score of the fitted dose curve at least 0.9, where 1 is the maximum)
Chain of human Peroxisome Proliferator-activated Receptor delta (PPARd), PPARD (gene 5467) (Q03181 whole entry, looked up, the tested form may be a part): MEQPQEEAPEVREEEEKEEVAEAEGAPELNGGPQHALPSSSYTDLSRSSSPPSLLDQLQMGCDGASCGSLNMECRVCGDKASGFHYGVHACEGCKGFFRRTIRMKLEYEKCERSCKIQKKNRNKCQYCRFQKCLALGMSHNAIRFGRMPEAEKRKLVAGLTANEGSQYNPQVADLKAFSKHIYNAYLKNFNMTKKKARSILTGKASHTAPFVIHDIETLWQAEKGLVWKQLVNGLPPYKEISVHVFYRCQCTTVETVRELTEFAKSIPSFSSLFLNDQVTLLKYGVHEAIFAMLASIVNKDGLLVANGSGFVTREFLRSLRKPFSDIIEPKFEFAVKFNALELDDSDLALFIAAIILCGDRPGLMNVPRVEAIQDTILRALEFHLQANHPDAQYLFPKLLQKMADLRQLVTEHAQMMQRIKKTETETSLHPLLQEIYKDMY
How it was run: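 Measured quantity: GAL4-UAS reporter transcript induction in HepG2 after 24 h chemical dosing, with NR-Gal4 chimeras supplied by transient transfection. Detection by RT-PCR and capillary electrophoresis; upward fit against DMSO.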

Measured: AC50

CCCCOC(=O)c1ccccc1C(=O)O
inactive: [1] | [2] | [3] | [4] | [5] | [6]

COP(=O)(OC)SCn1c(=O)oc2cc(Cl)cnc21
inactive: [1] | [3] | [5] | [7]
active: [2] 36.9 µM | [6] 14.7 µM

CC(C)[C@H](C(=O)O[C@H](C#N)c1cccc(Oc2ccccc2)c1)c1ccc(Cl)cc1
inactive: [1] | [2]
active: [5] 6.57 µM | [6] 9.37 µM | [7] 5 µM

CCCSP(=O)(OCC)SCCC
not listed: [3] | [4] | [10]
inactive: all other assays above

CC(=NC#N)N(C)Cc1ccc(Cl)nc1
not listed: [4] | [8] | [10]
inactive: all other assays above

C=C(C)[C@H]1Cc2c(ccc3c2O[C@@H]2COc4cc(OC)c(OC)cc4[C@@H]2C3=O)O1
active: [1] 20 µM | [2] 20 µM | [5] 1.36 µM
not listed: [10]
inactive: all other assays above

CCc1cnc(C2=NC(C)(C(C)C)C(=O)N2)c(C(=O)O)c1 (stereo not drawn)
inactive: [1] | [2] | [4] | [8] | [5] | [6]

CCCCSP(=O)(SCCCC)SCCCC
inactive: [1] | [2] | [3] | [8] | [7]
active: [5] 29.5 µM | [6] 30.5 µM

COc1cc(OC)nc(Sc2cccc(Cl)c2C(=O)O)n1
inactive: [1] | [2] | [3] | [4] | [5] | [6]

FC(F)C(F)(F)OCC(Cn1cncn1)c1ccc(Cl)cc1Cl (stereo not drawn)
active: [2] 28.4 µM | [9] 13.2 µM | [5] 20 µM
not listed: [3] | [10]
inactive: all other assays above

CCOP(=S)(OCC)Oc1ccc([N+](=O)[O-])cc1
active: [6] 28.8 µM | [7] 19.9 µM
inactive: [1] | [2] | [4] | [5]

COP(=O)(NC(C)=O)SC (stereo not drawn)
inactive: [1] | [2] | [5] | [6]

CNC(=O)Oc1cccc2c1OC(C)(C)O2
inactive: [3] | [5] | [6] | [7]
active: [1] 28.5 µM | [2] 20 µM

CCOP(=O)(SC(C)CC)N1CCSC1=O (stereo not drawn)
not listed: [3] | [4] | [10]
inactive: all other assays above

Nc1nc(N)nc(NC2CC2)n1
not listed: [4] | [6] | [10]
inactive: all other assays above

CC(Oc1cccc(Cl)c1)C(=O)O (stereo not drawn)
not listed: [2] | [4] | [8]
inactive: all other assays above

CCOP(=O)(NC(C)C)Oc1ccc(SC)c(C)c1 (stereo not drawn)
active: [6] 32.3 µM
not listed: [3] | [4] | [10]
inactive: all other assays above

CN(C)NC(=O)CCC(=O)O
inactive: [1] | [2] | [3] | [9] | [5] | [6]

CCCSP(=O)(OCC)Oc1ccc(Br)cc1Cl (stereo not drawn)
active: [5] 27.4 µM
not listed: [10]
inactive: all other assays above

CCNc1nc(Cl)nc(NC(C)(C)C#N)n1
inactive: [1] | [2] | [3] | [5] | [6]

CSC1=N[C@@](C)(c2ccccc2)C(=O)N1Nc1ccccc1
active: [2] 25.3 µM | [5] 18.9 µM
inactive: [1] | [4] | [6] | [7]

CCOP(=S)(OCC)OC(Cl)C(Cl)(Cl)Cl (stereo not drawn)
active: [1] 14.6 µM | [5] 32.1 µM
inactive: [2] | [8] | [9] | [6] | [7]

CCCCOC(=O)[C@@H](C)Oc1ccc(Oc2ccc(C#N)cc2F)cc1
not listed: [8] | [9] | [10]
inactive: all other assays above

COc1cccc(C(=O)NN(C(=O)c2cc(C)cc(C)c2)C(C)(C)C)c1C
not listed: [3] | [4] | [10]
inactive: all other assays above

CSc1nnc(C(C)(C)C)c(=O)n1N
inactive: [1] | [2] | [4] | [8] | [9] | [5]

CCOP(=O)(OCC)Oc1cc(C)nc(C(C)C)n1
inactive: [1] | [2] | [4] | [5] | [6]

CN(C)C(=O)Nc1cccc(C(F)(F)F)c1
not listed: [4] | [10]
inactive: all other assays above

COP(=O)(OC)C(O)C(Cl)(Cl)Cl (stereo not drawn)
active: [9] 78.9 µM | [6] 72.2 µM
not listed: [4]
inactive: all other assays above

C[Si](Cn1cncn1)(c1ccc(F)cc1)c1ccc(F)cc1
active: [6] 48.5 µM
not listed: [8] | [9] | [10]
inactive: all other assays above

CCOC(=O)CC(SP(=O)(OC)OC)C(=O)OCC (stereo not drawn)
active: [6] 28.7 µM
not listed: [7] | [9] | [10]
inactive: all other assays above

C#CCC1=C(C)C(OC(=O)C2C(C=C(C)C)C2(C)C)CC1=O (stereo not drawn)
active: [5] 28.8 µM | [6] 28 µM | [7] 3.12 µM
not listed: [2]
inactive: all other assays above

CNc1cnn(-c2cccc(C(F)(F)F)c2)c(=O)c1Cl
not listed: [3] | [10]
inactive: all other assays above

CC(COc1ccc(Oc2ccccc2)cc1)Oc1ccccn1 (stereo not drawn)
active: [6] 14.5 µM
inactive: [1] | [2] | [4] | [5] | [7]
